# Sampled rows, rich in hits. Any-hit rate of the full collection: about 0.8%.
# APE1 inh: APE1 (human) endonuclease inhibition | P27695 | recombinant APE1, TAMRA/BHQ-2 abasic DNA cleavage fluorescence | Potency, µM (doses to about 65.8 µM), without a hit: top-dose activity change, negative = inhibition, actives largely listed as inhibitors | 350,000 compounds, 0.35% hits | AID 2517;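 further: potency means the concentration at half of the fitted maximal effect; plate controls were vehicle for no effect and reference inhibitor for full effect; nearly all actives have a fitted effect of over 55% in size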
# Target sequence (P27695 whole entry, looked up): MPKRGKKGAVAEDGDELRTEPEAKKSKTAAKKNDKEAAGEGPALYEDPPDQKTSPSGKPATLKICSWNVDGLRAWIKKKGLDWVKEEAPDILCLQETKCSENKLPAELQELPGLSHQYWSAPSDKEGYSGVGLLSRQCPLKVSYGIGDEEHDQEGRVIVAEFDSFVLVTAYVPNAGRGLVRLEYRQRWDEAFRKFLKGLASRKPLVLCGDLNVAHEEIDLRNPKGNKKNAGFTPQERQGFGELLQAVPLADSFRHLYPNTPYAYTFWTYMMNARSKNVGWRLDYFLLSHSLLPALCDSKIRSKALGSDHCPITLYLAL
#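 Enzyme (0.75 nM final) and test compound are incubated 15 min at room temperature before adding 50 nM quenched THF abasic-site duplex. Cleavage dequenches TAMRA, followed at 525/598 nm over three reads one minute apart.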
# TDP1 inh: TDP1 (human) enzyme inhibition; Q9NUW8; recombinant TDP1, AlphaScreen DNA substrate cleavage; Potency, µM (titrated, usually from 130 µM), inactives show top-dose activity change, negative = inhibition, hits mostly inhibitors; 350,000 compounds, 0.28% hits; AID 485290; further: potency means the concentration at half of the fitted maximal effect; on the % scale 0 is the no-effect control and ±100 the full control effect; nearly all actives have a fitted effect of over 40% in size
#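 Recombinant human Tdp1 (E. coli-expressed, 1 nM final) preincubated with compounds 15 min at room temperature, then 5'-biotin/3'-phosphotyrosine-FITC DNA substrate (15 nM final) added for 5 min. AlphaScreen beads (10 ug/ml final) added 10 min; cleavage lowers signal.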
# Tb PFK inh-1: inhibitors of T. brucei phosphofructokinase. O15648. T. brucei PFK, ADP-Glo luminescence. Potency, µM (top dose mostly 57.5 µM), for inactives: top-dose activity, negative = inhibition, actives largely listed as inhibitors. 330,000 compounds, 0.17% hits. AID 485367;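 further: potency means the concentration at half of the fitted maximal effect; 0% = uninhibited 1x PFK enzyme wells and -100% = no-enzyme wells; nearly all actives have a fitted effect of over 60% in size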
#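 1.25 nM PFK with 0.5 mM F6P and 0.1 mM ATP in 0.1 M TEA pH 8.0, 5 mM MgCl2, incubated 45 min at room temperature; ADP measured by ADP-Glo luminescence; compounds titrated up to 57 uM.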
# FEN1 inhibitor: blocks human flap endonuclease 1; Potency, µM (series often up to 114 µM), without a hit: at the top dose activity change, negative = inhibition, hits mostly inhibitors; Recombinant FEN1 flap cleavage, fluorescence, 15 min; 390,000 compounds, 0.35% hits; P39748; further: potency means the concentration at half of the fitted maximal effect; on the % scale 0 is the no-effect control and ±100 the full control effect; nearly all actives have a fitted effect of over 65% in size
#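 Compounds are tested as a concentration series against 10 nM FEN1; after a 15 min room-temperature preincubation, 50 nM substrate starts cleavage, with plate reads at 0 and 15 min. Normalized responses are fitted by a Hill equation.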
# PI4K2A inh: inhibitors of human PI4K2A. Q9BTU6. purified PI4K2A, ADP-Glo luminescence, 1 h; active compounds read low. activity change, negative = inhibition, % at 76.9 µM. 420,000 compounds, 0.13% hits; in the data active means activity change below about -50%; inconclusive means mostly about -30% to -49%;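 further: -100% = wells without enzyme as full effect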
# Target sequence (Q9BTU6 whole entry, looked up): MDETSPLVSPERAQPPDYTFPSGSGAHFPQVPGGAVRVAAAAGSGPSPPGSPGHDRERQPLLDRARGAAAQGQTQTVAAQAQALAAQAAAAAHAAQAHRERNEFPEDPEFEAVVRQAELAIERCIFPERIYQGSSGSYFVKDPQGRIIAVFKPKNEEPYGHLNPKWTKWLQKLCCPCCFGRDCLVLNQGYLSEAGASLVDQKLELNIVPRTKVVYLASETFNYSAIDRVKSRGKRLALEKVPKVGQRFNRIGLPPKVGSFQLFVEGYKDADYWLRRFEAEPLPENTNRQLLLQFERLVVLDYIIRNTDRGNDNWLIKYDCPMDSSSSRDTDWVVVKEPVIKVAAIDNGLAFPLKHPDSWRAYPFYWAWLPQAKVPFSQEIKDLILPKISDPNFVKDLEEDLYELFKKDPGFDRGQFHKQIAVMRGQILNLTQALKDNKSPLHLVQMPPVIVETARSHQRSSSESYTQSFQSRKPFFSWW
#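 ADP-Glo luminescence measured ADP generated by PI4K2A enzyme (4 ug/mL before mixing) with 1.2 mM PI substrate (pre-mix) and 300 microM ATP (pre-mix). Tris pH7.5 buffer with MgCl2, Triton X-100; 1 h reaction at ambient temperature.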
# Tb PGK inh: inhibitors of T. brucei phosphoglycerate kinase; P07378; PGK/GAPDH coupled, Kinase-Glo luminescence, 60 min; Potency, µM (series often up to 57.5 µM), for inactives: top-dose activity change, negative = inhibition, hits mostly inhibitors; 380,000 compounds, 0.043% hits; further: potency means the concentration at half of the fitted maximal effect; on the % scale 0 is the no-effect control and ±100 the full control effect; nearly all actives have a fitted effect of over 60% in size
#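 Luminescent ATP detection (Kinase-Glo Plus) follows a 60-minute room-temperature incubation, with wells lacking PGK as controls. Buffer: 100 mM TEA (pH 7.6), 5 mM MgCl2, 0.01% Tween-20. Coupling enzyme GAPDH (100 nM final) supplies unstable 1,3-BPG in-well.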
# Tb PFK KinaseGlo: orthogonal confirmation of T. brucei phosphofructokinase inhibitors | shares compounds with Tb PFK inh-1 | Tb PFK enzyme, ATP depletion, Kinase-Glo Plus luminescence | Potency, µM (highest dose often 57.5 µM), inactives show at the top dose inhibition | 1,100 compounds, 47% hits | AID 504636; calls by dose curve; further: potency means the concentration at half of the fitted maximal effect; nearly all actives have a fitted effect of over 60% in size
# Tb PFK inh-2: T. brucei PFK enzyme inhibition, hit validation; purified T. brucei PFK, ADP-Glo luminescence, 45 min; 1,100 compounds, 41% hits; shares compounds with Tb PFK inh-1; Potency, µM (highest dose often 57.5 µM), for inactives: top-dose activity change, negative = inhibition, usual class: inhibitors; AID 504637;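 further: potency means the concentration at half of the fitted maximal effect; plate controls were full PFK enzyme control for no effect and no enzyme control for full effect; nearly all actives have a fitted effect of over 60% in size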
# Numbers without * were called inactive; i = inactive; u = inconclusive; x = no result shown; [ ] = remark or other dose. Unless noted, the call rests on the fitted dose curve; in most records, active means well fitted curve in the direction sought with a large enough effect; inconclusive means small, poorly fitted or top-dose-only effect, or another doubt; inactive means no such curve, though single readings can be large; an effect the other way counts as inactive or inconclusive.
SMILES,APE1 inh,TDP1 inh,Tb PFK inh-1,FEN1 inhibitor,PI4K2A inh,Tb PGK inh,Tb PFK KinaseGlo,Tb PFK inh-2
COc1ccc(OC)c(NC(=O)c2cc(-c3cc(C)ccc3O)n[nH]2)c1,51%,x,u,16%,1,-10%,-19%,u
Cc1ccc(C(=O)NCc2ccc(Cl)c(Cl)c2)o1,u,3%,11µM*,1%,3,-5%,6.7µM*,24µM*
C[C@@H]1C[C@H](C)C[C@H](C)[C@@H](O)CC(=O)O[C@H]([C@H]2CCC[C@H]2C(=O)O)C/C=C/C=C(/C#N)[C@H](O)[C@@H](C)C1,-4%,8%,x,x,x,x,x,x
CCN1CC(CNC(=O)c2ccc3nc(Cc4cccc(Cl)c4)oc3c2)CC1=O (configuration not stated),16%,4%,u,18%,-9,7%,u,15µM*
CCn1cc2nc(SCc3cccc(C(F)(F)F)c3)n(Cc3ccc(OC)cc3)c(=O)c2n1,x,3%,x,u,1,-6%,x,x
COC(=O)c1cccc(NC(=S)Nc2ccc(Cl)c(Cl)c2)c1,-1%,2%,12µM*,2%,-19,u,27µM*,u
CC(C)Oc1cccc(NC(=O)c2ccccc2C(F)(F)F)c1,x,x,x,x,i,x,x,x
CC(C)(C)c1cc(C(=S)N2CCN(CCO)CC2)cc(C(C)(C)C)c1O,-7%,7%,30µM*,13%,4,-2%,12µM*,24µM*
O=C(Nc1n[nH]c(=S)s1)c1ccco1,6%,x,u,u,-9,-3%,5.4µM*,12µM*
O=C(Nc1ccc(Cl)c([N+](=O)[O-])c1)ONC1=NCCCCC1,-4%,2%,u,3%,1,-1%,u,u
C=CC=O,3%,-3%,x,x,x,x,x,x
CNC(=O)c1cccn(Cc2cccc(C(F)(F)F)c2)c1=O,7%,0%,-10%,1%,1,-8%,x,x
O=C(COc1ccc(Cl)cc1)Nc1cccc(S(=O)(=O)NC2=NCCCCC2)c1,-14%,-7%[0.505 µM],3µM*,-1%,1,1%,2.7µM*,6µM*
O=C1NC(=O)C(Nc2ccc(Cl)c(Cl)c2)C(=O)N1,x,x,x,-8%,u,-13%,x,x
O=[N+]([O-])/C=C/c1ccc2c(c1)OCO2,x,x,x,u,-2,x,x,x
CC(=O)O[C@H]1C[C@@H]2CCC3C(CC[C@@]4(C)[C@H]3C[C@H]([N+]3(C)CCCCC3)[C@@H]4OC(C)=O)[C@@]2(C)C[C@@H]1[N+]1(C)CCCCC1 (some centres not stated),17%,9%[56.1 µM],x,x,x,x,x,x
CCOC(=O)Cn1c(=N)n(CCOc2cccc(C)c2)c2ccccc21,-2%,8%,13µM*,-1%,-6,-3%,11µM*,13µM*
O=C(Nc1ccc(F)c(Cl)c1)Nn1cnnc1,46%,5%,17µM*,x,x,x,u,u
Cc1coc2c1CCC(C)C2 (configuration not stated),-2%,5%,x,x,x,x,x,x
CN(C)c1ccc(NC(=S)c2ccc3ccccc3n2)cc1,-15%,12%,u,5%,4,-2%,9.5µM*,9.5µM*
NCC[C@H](O)C(=O)N[C@@H]1C[C@H](N)[C@@H](O[C@H]2O[C@H](CN)[C@@H](O)[C@H](O)[C@H]2N)[C@H](O[C@@H]2O[C@H](CO)[C@@H](O)[C@H]2O)[C@H]1O,-1%[21 µM],x,x,x,x,x,x,x
CCN(CC)c1ccc(SS(=O)(=O)O)cc1,12%,8%,19µM*,-1%,-9,-3%,11µM*,12µM*
O=C1c2ccccc2C(=O)C1C(=O)C(c1ccccc1)c1ccccc1,x,15%,x,x,u,x,x,x
Cc1cc(C)cc(NC(=S)Nc2ccc(Cl)c(Cl)c2)c1,0%,-5%,9.5µM*,2%,2,-10%,24µM*,u
O=C(c1ccccc1)C(CN1CCCC1)c1ccccc1 (configuration not stated),0%,-2%,-6%,-18%,34,5%,x,x
SMILES,APE1 inh,TDP1 inh,Tb PFK inh-1,FEN1 inhibitor,PI4K2A inh,Tb PGK inh,Tb PFK KinaseGlo,Tb PFK inh-2
S=C(SSC(=S)N1CCCCC1)N1CCCCC1,x,x,x,x,1,x,x,x
O=C(O)c1ccc(Cl)c(S(=O)(=O)Nc2ccc3cn[nH]c3c2)c1,7%,x,u,-12%,4,-17%,9%,1%
O=C1NC(=S)N(c2ccc(Cl)cc2)C(=O)/C1=C/N1CCN(C(=O)c2ccco2)CC1,-6%,7%,3%,3%,-1,-3%,x,x
Cc1ccc(CCNC(=O)c2cc3cc(S(=O)(=O)N4CCCCC4)ccc3n2C)cc1,x,3%,x,u,1,1%,x,x
COc1cc(CC(C)N)c(OC)cc1Br (configuration not stated),x,x,x,x,i,x,x,x
CC(=O)NC(C)c1ccc(Cl)c(Cl)c1 (configuration not stated),-2%,6%,u,4%,-5,-4%,21µM*,30µM*
CC[C@H](CC[C@@H](C)C1CC[C@H]2[C@@H]3CC=C4C[C@@H](O)CC[C@]4(C)[C@H]3CC[C@]12C)C(C)C (some centres not stated),-3%,9%[56.1 µM],x,x,x,x,x,x
O=C(NNC(=O)c1ccc2nonc2c1)Nc1ccc(Cl)cc1,2%,x,15µM*,0%,1,0%,u,u
COc1ccc(/C=C/C(=O)NC(=S)N2C[C@H]3C[C@H](C2)c2cccc(=O)n2C3)cc1,-5%,x,4%,-1%,-3,-4%,x,x
CN1CCN(S(=O)(=O)c2ccc(NC(=O)Cc3ccc([N+](=O)[O-])cc3)cc2)CC1,34%,7%,17µM*,-4%,-1,i,6µM*,12µM*
O=C(O)c1cc(-c2ccco2)nn1-c1ccc(Cl)cc1,u,14µM*,u,25µM*,-24,u,u,u
O=C1C=C(c2ccccc2)C(=O)N1Nc1ccccc1,5%,8%,24µM*,0%,17,6%,21µM*,u
O=C(O)CC1S/C(=N/N=C/c2ccc(-c3ccc(Cl)cc3[N+](=O)[O-])o2)NC1=O (configuration not stated),-7%,-7%,u,u,-12,-16%,-33%,u
Cc1ccc(NC(=O)CSc2ncc3ccccn23)cc1C,3%,-3%,9.5µM*,9%,-3,-3%,u,-18%
OCCNCCc1c[nH]c2ccc(OCc3ccccc3)cc12,9%,x,1%,4%,4,x,x,x
NS(=O)(=O)c1ccc(NC(=O)C2COc3ccccc3O2)cc1 (configuration not stated),-3%,2%,21µM*,0%,2,-6%,6.7µM*,30µM*
O=[N+]([O-])c1cc(C(F)(F)F)c(Cl)c([N+](=O)[O-])c1Nc1ncc(C(F)(F)F)cc1Cl,x,x,x,-13%,x,x,x,x
C=C(C)[C@H]1CC[C@]2(C(=O)O)CC[C@]3(C)[C@@H](CC[C@H]4[C@@]5(C)CC[C@@H](O)C(C)(C)[C@@H]5CC[C@@]43C)[C@H]12,18%[21 µM],4%[56.1 µM],x,x,x,x,x,x

# Screening results as filed in PubChem BioAssay.
